FEN1 inh – blocks human flap endonuclease 1. P39748. Recombinant FEN1 flap cleavage, fluorescence, 15 min. Potency, µM (series often up to 114 µM), hits mostly inhibitors. hit rate 0.35% among 390,000; further: nearly all actives have a fitted effect of over 65% in size
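Steps: FEN1 (10 nM) dispensed; compound added by pin tool; 15 min at room temperature; substrate added to 50 nM final; reads at 0 min and 15 min; data normalized and fitted (four-parameter Hill).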
PI5P4Ka inh – blocks human PI5P4K alpha kinase activity; P48426; PI5P4Kalpha enzyme, ADP-Glo luminescence, 60 min; active compounds read low; max response, %; hit rate 1.2% among 330,000; AID 652105; active means max response of -50% or lower; inconclusive means between -30% and -50%; inactive means -30% or higher; further: value at the top dose of about 77 µM
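Enzyme plus substrate dispensed, test compounds pinned in, then ATP (5 microM final) added. After 60 min at RT, ADP-Glo reagent 1 for 45 min and reagent 2 for 30 min preceded luminescence imaging.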
RECQ1 helicase – inhibitors of human RECQ1 DNA helicase. P46063. hit rate 0.54% among 240,000. RECQ1 DNA unwinding, red fluorescence kinetic read. Potency, µM (titrated, usually from 57.3 µM), actives largely listed as inhibitors; further: nearly all actives have a fitted effect of over 30% in size
Target sequence (P46063 whole entry, looked up): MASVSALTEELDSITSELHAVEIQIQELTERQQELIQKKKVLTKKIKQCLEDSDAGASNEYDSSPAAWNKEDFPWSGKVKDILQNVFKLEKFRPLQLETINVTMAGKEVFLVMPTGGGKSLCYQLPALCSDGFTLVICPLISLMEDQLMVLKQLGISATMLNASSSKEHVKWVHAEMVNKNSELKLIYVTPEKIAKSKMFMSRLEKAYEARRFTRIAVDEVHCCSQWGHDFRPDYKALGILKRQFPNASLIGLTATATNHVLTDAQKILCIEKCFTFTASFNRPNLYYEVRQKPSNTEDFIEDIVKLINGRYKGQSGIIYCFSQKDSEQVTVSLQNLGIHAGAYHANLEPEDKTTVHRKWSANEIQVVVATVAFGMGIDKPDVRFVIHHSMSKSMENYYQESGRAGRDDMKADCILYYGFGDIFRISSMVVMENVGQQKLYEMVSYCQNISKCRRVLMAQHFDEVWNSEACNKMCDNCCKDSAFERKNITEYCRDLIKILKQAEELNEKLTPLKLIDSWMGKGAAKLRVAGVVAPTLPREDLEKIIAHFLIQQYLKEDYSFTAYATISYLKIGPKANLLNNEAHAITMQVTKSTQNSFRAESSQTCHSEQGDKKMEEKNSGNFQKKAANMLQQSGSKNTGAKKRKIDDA
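RECQ1T1 50 nM; forked duplex (20 bp + 30-nt ss tails) 200 nM, ATP 2 mM final; pH 8.0, 2 mM MgCl2, 2.5 ug/ml poly(dI-dC); 15 min compound preincubation; discontinuous kinetic read over 2 h at RT.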
BLM inh – Bloom syndrome helicase (human) inhibition | P54132 | Potency, µM (doses to about 56.1 µM), actives largely listed as inhibitors | hit rate 0.2% among 350,000 | AID 2528 | recombinant BLM DNA unwinding, fluorescence dequenching; further: nearly all actives have a fitted effect of over 35% in size
APEX1 inh – inhibitors of human APE1 endonuclease; recombinant APE1, TAMRA/BHQ-2 abasic DNA cleavage fluorescence; Potency, µM (doses to about 65.8 µM), hits mostly inhibitors; hit rate 0.35% among 350,000; further: nearly all actives have a fitted effect of over 55% in size
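Kinetic fluorescence read (525 ex/598 em nm, three reads 60 s apart) of AP-site incision; signal = third minus first read. Enzyme 0.75 nM, dual-labelled THF duplex 50 nM, compound preincubation 15 min RT.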
WRN inhibitor – WRN helicase (human) inhibition; WRN helicase unwinding, fluorescent forked duplex, kinetic; Potency, µM (series often up to 114 µM), most hits filed as inhibitors; hit rate 0.46% among 360,000; AID 651768; further: nearly all actives have a fitted effect of over 55% in size
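Fluorescence dequenching readout, ex 525 nm/em 598 nm, kinetic mode: forked duplex DNA (100 nM final) with adjacent fluorophore and quencher unwound by WRN (20 nM final) with 2 mM ATP. Compound preincubation 15 min, room temperature.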
Hits are given with their value; . = inactive; ? = inconclusive; / = no result given; ! = a repeat was not active; [ ] = another dose, or the depositor's remark. Sampled rows, rich in hits. Any-hit rate of the full collection: about 1.5%. Unless noted, the call rests on the fitted dose curve; in most records, active means well fitted curve in the direction sought with a large enough effect; inconclusive means small, poorly fitted or top-dose-only effect, or another doubt; inactive means no such curve, though single readings can be large; an effect the other way counts as inactive or inconclusive.

SMILES | FEN1 inh | PI5P4Ka inh | RECQ1 helicase | BLM inh | APEX1 inh | WRN inhibitor
CNC(=O)Cn1c(=O)c2cccn2c2ccc(F)cc21 | . | / | / | . | / | /
O=C(CSc1ncc2c(n1)-c1ccccc1N(Cc1ccc(F)cc1)S2(=O)=O)NCCc1ccccc1 | . | / | / | . | / | /
O=C(NCCc1ccccc1Cl)C1CCN(c2nc3ccccc3nc2C(F)(F)F)CC1 | . | / | / | . | / | /
Clc1cccc[n+]1CCCCCC[n+]1ccccc1Cl | . | / | / | / | / | /
C=CCn1c(SCC(=O)Nc2ccccc2F)nc2ccccc2c1=O | . | . | / | . | . | .
Cc1cc(/C=C2/SC(=O)NC2=O)c(C)n1-c1ccc(N2CCOCC2)cc1 | . | . | . | . | . | .
CCOc1ccccc1NC(=O)CCS(=O)(=O)c1ccc(Br)cc1 | . | . | / | . | . | 50.1µM
CCOc1ccc(NCc2cccn2-c2nnc(N3CCC(C(=O)NCCc4ccc(OC)c(OC)c4)CC3)s2)cc1 | . | / | / | . | / | /
Cc1cc(C(=O)N/N=C2\CC(=O)c3ccccc32)c(C)n1-c1ccc(F)cc1 | . | -64.4 | . | . | . | .
O=C(CSc1cn(CC(=O)N2CCCCCC2)c2ccccc12)Nc1ccccc1F | . | / | / | . | / | /
Cc1c(NC(=S)N/N=C/c2cc([N+](=O)[O-])ccc2O)c(=O)n(-c2ccccc2)n1C | . | -60.6 | . | . | . | .
COC(=O)c1ccc(Cn2c(O)c(N=NC(N)=S)c3ccccc32)o1 | . | -56.6 | ? | . | ? | .[11.6 µM]
Cc1cc(O)c2c(c1O)C(=O)C(O)=C(O)C2=O | / | / | 10µM | . | 6.3µM | /
S=c1[nH]nc(Nc2cccc(Cl)c2)s1 | . | -54.9 | . | . | . | .
Nc1cc(C(=O)O)c(N)c2c1C(=O)c1ccccc1C2=O | 35µM | -83 | . | . | ? | ?
O=C(Nc1ccc(NC(=O)c2ccccc2Br)cc1)c1ccccc1 | . | . | / | . | . | .
COc1cc(/C=C(\C#N)C(=O)Nc2ccccn2)ccc1O | . | -52 | / | . | . | .
CCCCN1C(=O)C(O)(c2c[nH]c3ccccc23)c2cc(Br)ccc21 (configuration not stated) | . | / | / | . | / | /
O=C(C1=C(O)C(=O)N(c2nccs2)C1c1ccccc1)c1cc2ccccc2o1 (configuration not stated) | . | -52 | . | . | . | .
COC/C=C/C1=CC2=CC(=O)C(C)(OC(=O)c3cnc4ccccc4n3)C(=O)C2=CN1c1ccc(CO)cc1 (configuration not stated) | / | / | .[11.5 µM] | 12.6µM! | 10.6µM! | /
O=C(N/N=C/c1c[nH]c2ccccc12)c1cc(-c2ccccc2)n[nH]1 | . | . | 25µM | . | . | .
N#CC(=C(O)COC(=O)Cc1c[nH]c2ccccc12)c1nc2ccccc2[nH]1 | . | -54 | / | / | / | .
O=P1(O)OP(=O)(O)OP(=O)(O)O1.[Al] | / | / | . | . | . | /
CN1/C(=C/C(=O)CSc2ccccc2C(=O)O)C(C)(C)c2ccccc21 | . | . | . | . | . | .
O=C(c1cc(-c2ccco2)nc2ccccc12)N1CCN(Cc2ccccc2)CC1 | . | . | / | / | . | .[11.6 µM]
SMILES | FEN1 inh | PI5P4Ka inh | RECQ1 helicase | BLM inh | APEX1 inh | WRN inhibitor
COc1cccc([C@@H]2Oc3ccc(OC)cc3C[C@H]2OC(=O)NS(=O)(=O)c2ccc(F)cc2)c1 | / | / | . | . | . | /
Cc1cc2nc3c(=O)n(CCc4ccccc4)c(=O)[nH]c3nc2cc1N | . | -85.7 | . | . | . | .
Cc1ccc2onc(CC(=O)N3CCN(c4cc(Cl)ccc4C)CC3)c2c1 | . | / | / | . | / | /
Cc1ccc(S(=O)(=O)N(C)C)cc1NC(=O)c1cc(-c2ccco2)nc2ccccc12 | . | -56 | / | . | . | ?
CN(C)c1ccc(-c2cc(C3C4C=CCCC4(C)C(=O)N3Cc3ccccc3)ccc2F)cc1 (configuration not stated) | . | / | . | . | . | /
Cc1ccccc1-c1cc(C(=O)N2CCCC2)c2ccccc2n1 | . | -58 | / | . | . | .

Assay outcomes (PubChem BioAssay)
